Experimental data as given in PubChem BioAssay (NCI).
About 83,000 compounds went through this panel and 20% of them were active in at least one assay; those are over-represented in the sample as a whole.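 Activity criterion: percent growth below 10, measured after cells in 96-well plates were exposed to a single compound concentration for 48 hours.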 Unmarked numbers belong to inactive results. Activity calls are given as the source filed them.

How the values were obtained:
Assay in all cases: NCI-60 one-dose screen, 48 h (100 = growth as untreated, 0 = no growth, -100 = all killed)
Details in all cases: 10 µM unless noted
[1] = test system: NCI-H23 lung
[2] = test system: NCI-H226 lung
[3] = test system: NCI-H322M lung
[4] = test system: HOP-62 NSCLC
[5] = test system: NCI-H460 lung
[6] = test system: HOP-92 NSCLC
[7] = test system: NCI-H522 lung
[8] = test system: A549/ATCC NSCLC
[9] = test system: 786-0 renal
[10] = test system: COLO 205 colon

CCN(CC)CCOC(=O)C(c1ccccc1)(c1ccccc1)C(C)C
growth [1]: 90.2% | growth [2]: 92.9% | growth [3]: 82.3% | growth [4]: 83.2% | growth [5]: 92% | growth [6]: 77.7% | growth [7]: 86.6%

Cc1cc(C2(c3cc(C)c(O)cc3C)OS(=O)(=O)c3ccccc32)c(C)cc1O
growth [1]: 106% | growth [2]: 106% | growth [3]: 101% | growth [4]: 92.2% | growth [5]: 108% | growth [6]: 81.7% | growth [7]: 92.2% | growth [8]: 97.2% | growth [9]: 109%

COc1ccc(/C=C2\N=C(c3ccccc3)N(C(=O)c3ccccc3O)NC2=O)cc1
growth [1]: 89.7% | growth [2]: 101% | growth [3]: 105% | growth [4]: 99.1% | growth [5]: 98.7% | growth [6]: 75.5% | growth [7]: 100% | growth [8]: 97.3% | growth [9]: 89.8%

COc1ccc(C(=O)N2NC(=O)/C(=C/c3ccc(Br)cc3)N=C2c2ccccc2)cc1
growth [1]: 93.8% | growth [2]: 95.1% | growth [3]: 90.6% | growth [4]: 46.6% | growth [5]: 96.9% | growth [6]: 64.4% | growth [7]: 85.3% | growth [8]: 87.6% | growth [9]: 90.4% | growth [10]: 105%

CCCCCCCC[C@@H](O)CC(=O)N[C@@H](CC(N)=O)C(=O)N[C@@H](CCC(N)=O)C(=O)N[C@@H](CC(=O)c1cc(C)cc(O)c1C(=O)c1c(O)cccc1O)CC(C)C
growth [1]: 23.5% | growth [2]: 89.1% | growth [3]: 86.8% | growth [4]: 6.71% (active) | growth [5]: 23.4% | growth [6]: -17.8% (active) | growth [7]: -22.5% (active) | growth [8]: 60.1% | growth [9]: 11.6% | growth [10]: 13.5%

Oc1ccccc1/C=N/NC(=S)NC1CC2C=CC1C2 (configuration not stated)
growth [1]: 56.3% | growth [2]: 107% | growth [3]: 83.1% | growth [4]: 85.6% | growth [5]: 16.6% | growth [6]: 82.4% | growth [7]: 60.3% | growth [8]: 69.9% | growth [9]: 83.4%

CCCCCCCCN(CCCCCCCC)CCCCCCNc1cc(OC)cc2cccnc12
growth [1]: 55.6% | growth [2]: 100% | growth [3]: 88.5% | growth [4]: 96.7% | growth [5]: 92.8% | growth [6]: 62.6% | growth [7]: 92.1% | growth [8]: 105% | growth [9]: 93.7%

c1cc2[nH]ncc2cc1-c1nc2ccc3[nH]ncc3c2c2c1CCC2
growth [1]: 70.2% | growth [2]: 42.5% | growth [3]: 58% | growth [4]: 47.6% | growth [5]: 31.5% | growth [6]: 42.5% | growth [7]: 6.78% (active) | growth [8]: 39.4% | growth [9]: 49.7%

COc1cccc(-c2nc3sccn3c2-c2ccnc(NCCCNS(=O)(=O)c3ccc(C(F)(F)F)cc3)c2)c1
growth [1]: 70.4% | growth [2]: 59.4% | growth [3]: 79.4% | growth [4]: 91.3% | growth [5]: 52.4% | growth [6]: 68.9% | growth [7]: 68.4% | growth [8]: 44.1% | growth [9]: 58.6% | growth [10]: 70.2%

Cc1ccc(N2CCN(C(C)C(N)=O)CC2)cc1 (configuration not stated)
growth [1]: 104% | growth [2]: 109% | growth [3]: 116% | growth [4]: 109% | growth [5]: 121% | growth [6]: 123% | growth [7]: 90.7% | growth [8]: 113% | growth [9]: 103% | growth [10]: 122%

CC(=O)Oc1cccc(S(=O)(=O)n2cc(C(=O)C(=O)Nc3ccncc3)c3ccccc32)c1
growth [1]: 62.6% | growth [2]: 73.6% | growth [3]: 92.3% | growth [4]: 87.2% | growth [5]: 82.1% | growth [6]: 70.5% | growth [7]: 63.9% | growth [8]: 72.7% | growth [9]: 91.2% | growth [10]: 100%

COc1ccc(-c2nc(/C=N/Nc3cc(C)nc4ccc(Cl)cc34)c(C)o2)cc1
growth [1]: 42.1% | growth [2]: 75.6% | growth [3]: -92.5% (active) | growth [4]: 83.2% | growth [5]: -89.2% (active) | growth [6]: -84.8% (active) | growth [7]: -85.2% (active) | growth [8]: -91.6% (active) | growth [9]: -87.5% (active) | growth [10]: -72.8% (active)

COc1ccc(C(=O)N2NC(=O)/C(=C/c3cn(-c4ccccc4)nc3-c3ccccc3)N=C2c2ccccc2)cc1
growth [1]: 97.3% | growth [2]: 102% | growth [3]: 97.3% | growth [4]: 115% | growth [5]: 106% | growth [6]: 100% | growth [7]: 95.9% | growth [8]: 91.6% | growth [9]: 93% | growth [10]: 120%

CCN(CC)CCCC(C)Nc1c2ccc(Cl)cc2nc2cc(OC)c(OC)cc12 (configuration not stated)
growth [1]: 21% | growth [2]: 32.3% | growth [3]: 0.383% (active) | growth [4]: 32.3% | growth [5]: -31.6% (active) | growth [6]: -9.58% (active) | growth [7]: 14.9% | growth [8]: 4.12% (active) | growth [9]: 38.6% | growth [10]: -33.6% (active)

COc1c2occc2c(OC)c2c(=O)c(-c3cc(-c4ccc(F)cc4)c(C#N)c(N)n3)c(C)oc12
growth [1]: 36.1% | growth [2]: 72.1% | growth [3]: 40.3% | growth [4]: 27.9% | growth [5]: 24.9% | growth [6]: 30.6% | growth [7]: 49.4% | growth [8]: 25.2% | growth [9]: 51.2% | growth [10]: 27.2%

Nc1cccc(-c2nc3sccn3c2-c2ccnc(NCCCNS(=O)(=O)c3cccc4ccccc34)n2)c1
growth [1]: 44.3% | growth [2]: 29.8% | growth [3]: 63.5% | growth [4]: 64.3% | growth [5]: 35.5% | growth [6]: 92.4% | growth [7]: 34.9% | growth [8]: 39.2% | growth [9]: 53.9% | growth [10]: 24.1%

CCN(CC)c1ccc(C(=N)c2ccc(N(CC)CC)cc2)cc1
growth [1]: -52.9% (active) | growth [2]: -33.5% (active) | growth [3]: 16.2% | growth [4]: -82.7% (active) | growth [5]: -44.5% (active) | growth [6]: -30.6% (active) | growth [7]: -62.4% (active) | growth [8]: 6.12% (active) | growth [9]: -55.2% (active) | growth [10]: -96.6% (active)

COc1ccc(/C=C2\Oc3cc(OCCCN4CCCC4)ccc3C2=O)c(OC)c1
growth [1]: 87.9% | growth [2]: 96.4% | growth [3]: 94.6% | growth [4]: 101% | growth [5]: 23.5% | growth [6]: 83.8% | growth [7]: 75% | growth [8]: 80.5% | growth [9]: 89.4% | growth [10]: 92.8%

Cc1ccc(C(=O)C2=Cc3cc4ccccc4n3Cc3cnnn32)cc1
growth [1]: 100% | growth [2]: 98.1% | growth [3]: 95.9% | growth [4]: 87.4% | growth [5]: 108% | growth [6]: 86% | growth [7]: 64.5% | growth [8]: 99.2% | growth [9]: 94.6% | growth [10]: 111%

COc1ccc(-c2nc(-c3nc4cc(C)c(C)cc4[nH]3)cc3c2[nH]c2ccccc23)cc1
growth [1]: 60.1% | growth [2]: 95.8% | growth [3]: 84% | growth [4]: 58.4% | growth [5]: 42.2% | growth [6]: 52.3% | growth [7]: 72.5% | growth [8]: 43.2% | growth [9]: 6.87% (active) | growth [10]: 41.9%

C=C[C@@H]1C[C@@H]2Cc3cc(F)ccc3N1O2
growth [1]: 103% | growth [2]: 120% | growth [3]: 137% | growth [4]: 102% | growth [5]: 112% | growth [6]: 105% | growth [7]: 98.7% | growth [8]: 95.3% | growth [9]: 111% | growth [10]: 123%

Cc1ccc(S(=O)(=O)NCCNc2nccc(-c3c(-c4ccc(O)cc4)nc4sccn34)n2)cc1
growth [1]: 95.1% | growth [2]: 98.8% | growth [3]: 110% | growth [4]: 113% | growth [5]: 106% | growth [6]: 101% | growth [7]: 84% | growth [8]: 94.1% | growth [9]: 97.3% | growth [10]: 104%

C=C1CCC2C(C)(CO)C(O)CCC2(C)C1C/C=C1/C(=O)OCC1Oc1ccccc1C (configuration not stated)
growth [1]: 94% | growth [2]: 80% | growth [3]: 98.6% | growth [4]: 101% | growth [5]: 104% | growth [6]: 118% | growth [7]: 23.8% | growth [8]: 89.1% | growth [9]: 98% | growth [10]: 105%

O=S(=O)(NCCNc1nccc(-c2c(-c3cccc(O)c3)nc3sccn23)n1)c1ccc(F)cc1
growth [1]: 87% | growth [2]: 91.8% | growth [3]: 90.4% | growth [4]: 103% | growth [5]: 67.3% | growth [6]: 92.8% | growth [7]: 64.4% | growth [8]: 52% | growth [9]: 77% | growth [10]: 37.6%

COC(=O)C1CCCN1C(=O)[C@@H]1CCCN1C(=O)[C@H](Cc1c[nH]c2ccccc12)NC(=S)Nc1cc(C(F)(F)F)cc(C(F)(F)F)c1 (some centres not stated)
growth [1]: 69% | growth [2]: 75.7% | growth [3]: 74.7% | growth [4]: 80.2% | growth [5]: 22.3% | growth [6]: 17% | growth [7]: 46% | growth [8]: 37.1% | growth [9]: 37.6% | growth [10]: 66.5%

O=C1/C(=C/c2ccc(Cl)cc2)CN(Cc2cn(CCNc3ccnc4cc(Cl)ccc34)nn2)C/C1=C\c1ccc(Cl)cc1
growth [1]: -71.3% (active) | growth [2]: -70.6% (active) | growth [3]: -87% (active) | growth [4]: -100% (active) | growth [5]: -78.6% (active) | growth [6]: -75% (active) | growth [7]: -99.4% (active) | growth [8]: -85.1% (active) | growth [9]: -88.7% (active) | growth [10]: -100% (active)

COc1ccc(C(=O)N2NC(=O)/C(=C/c3ccccc3F)N=C2c2ccccc2)cc1
growth [1]: 93.5% | growth [2]: 104% | growth [3]: 110% | growth [4]: 108% | growth [5]: 106% | growth [6]: 96.8% | growth [7]: 102% | growth [8]: 96.2% | growth [9]: 102% | growth [10]: 122%
